One may read the inhibition as the relative decrease from the control value, in per cent.

Experimental findings from PubChem BioAssay are described below.

Unmarked numbers belong to inactive results.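 How the source made its calls, unless noted: active means luciferase signal above three times the same-plate solvent-only control wells; inactive means the rest.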

For assay [1], the target named is 6-phosphogluconate dehydrogenase, decarboxylating (Homo sapiens) (UniProt P52209). The experiment in a line: inhibition of human phosphogluconate dehydrogenase – biochemical, recombinant enzyme, NADPH absorbance, primary screen (AID 1159550;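 active means at least 20% inhibition of 6-phosphogluconate dehydrogenase activity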). The conditions noted are these: recombinant 6PGD, NADPH absorbance 341 nm; at 10 µM; active compounds read high.
6-phosphogluconate dehydrogenase, decarboxylating (Homo sapiens), sequence (P52209 whole entry, looked up, the tested form may be a part): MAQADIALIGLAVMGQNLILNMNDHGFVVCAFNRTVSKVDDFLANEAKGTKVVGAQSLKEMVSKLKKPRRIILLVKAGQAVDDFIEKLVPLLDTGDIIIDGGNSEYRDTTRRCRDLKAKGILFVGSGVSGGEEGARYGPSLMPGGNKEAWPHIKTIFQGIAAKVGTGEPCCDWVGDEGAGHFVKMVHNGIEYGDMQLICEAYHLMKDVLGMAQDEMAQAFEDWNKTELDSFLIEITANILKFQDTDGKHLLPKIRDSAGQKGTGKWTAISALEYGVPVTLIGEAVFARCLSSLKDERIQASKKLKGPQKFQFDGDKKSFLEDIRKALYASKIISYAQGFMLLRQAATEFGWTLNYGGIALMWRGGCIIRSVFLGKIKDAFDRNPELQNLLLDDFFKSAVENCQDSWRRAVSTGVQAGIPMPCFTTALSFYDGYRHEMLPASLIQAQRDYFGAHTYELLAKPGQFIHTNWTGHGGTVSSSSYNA
In assay [2] the target is Mitogen-activated protein kinase 7 (Homo sapiens) (UniProt Q13164). The experiment in a line: Gal4-ERK5 driven luciferase induction – cell-based, HTS, primary screen (AID 1508626).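 Further: luciferase driven by Gal4-ERK5 fusion binding five Gal4 sites before minimal TATA.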 Particulars: HeLa Gal4-ERK5 transactivation, 18 h, at 5 µM, active compounds read high.
Mitogen-activated protein kinase 7 (Homo sapiens), sequence (Q13164 whole entry, looked up, the tested form may be a part): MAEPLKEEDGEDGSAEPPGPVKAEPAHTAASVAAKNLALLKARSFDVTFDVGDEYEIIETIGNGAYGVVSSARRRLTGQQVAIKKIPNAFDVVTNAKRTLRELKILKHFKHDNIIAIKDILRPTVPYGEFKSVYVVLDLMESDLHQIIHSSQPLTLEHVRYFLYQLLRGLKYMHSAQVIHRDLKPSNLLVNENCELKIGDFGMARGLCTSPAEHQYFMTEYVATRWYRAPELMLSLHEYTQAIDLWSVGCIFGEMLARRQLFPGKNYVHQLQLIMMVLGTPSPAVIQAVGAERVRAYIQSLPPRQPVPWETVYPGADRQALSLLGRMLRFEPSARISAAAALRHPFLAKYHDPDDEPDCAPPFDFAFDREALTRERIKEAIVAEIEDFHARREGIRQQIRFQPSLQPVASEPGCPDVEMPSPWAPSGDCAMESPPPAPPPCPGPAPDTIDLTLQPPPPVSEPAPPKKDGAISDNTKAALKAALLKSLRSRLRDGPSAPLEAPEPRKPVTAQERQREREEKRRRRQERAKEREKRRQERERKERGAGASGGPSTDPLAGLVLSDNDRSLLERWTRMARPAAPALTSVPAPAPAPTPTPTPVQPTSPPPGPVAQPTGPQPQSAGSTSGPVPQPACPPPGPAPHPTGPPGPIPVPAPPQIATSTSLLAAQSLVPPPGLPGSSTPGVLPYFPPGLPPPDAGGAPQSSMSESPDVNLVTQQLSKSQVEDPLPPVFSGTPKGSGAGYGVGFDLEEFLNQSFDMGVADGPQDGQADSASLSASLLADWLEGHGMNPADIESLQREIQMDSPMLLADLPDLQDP

As for `CN1CCCC1c1cccnc1` (centres undefined), the inhibition in assay [1] was 17.4%. The luciferase signal in assay [2] was 56 AU.

Turning to `COc1ccc(-c2oc3cc(O[C@@H]4O[C@H](CO)[C@@H](O)[C@H](O)[C@H]4O)c(OC)c(O)c3c(=O)c2OC)cc1O`, in assay [1], the inhibition was -33.5%. In assay [2], the luciferase signal was 172 AU.

As to `O=c1cc(-c2ccc(O)cc2)oc2cc(O[C@@H]3O[C@H](CO)[C@@H](O)[C@H](O)[C@H]3O)cc(O)c12`, the inhibition in assay [1] was -5.65%. In addition, in assay [2], the luciferase signal is 120 AU.

In the case of `CC(=O)OC(C)(C)[C@@H]1Cc2cc3ccc(=O)oc3cc2O1`, the inhibition in assay [1] is 2.42%. Also, the luciferase signal in assay [2] was 40 AU.

Consider `OC[C@H]1O[C@@](CO)(O[C@H]2O[C@H](CO)[C@@H](O)[C@H](O)[C@H]2O)[C@@H](O[C@H]2O[C@H](CO)[C@@H](O)[C@H](O)[C@H]2O)[C@@H]1O`, for which, in assay [1], the inhibition is 15.1%. The luciferase signal in assay [2] was 60 AU.

With `COc1cc(OC)c2c(c1Cl)O[C@@]1(C(=O)CC(=O)C[C@H]1C)C2=O`, in assay [1], the inhibition was 4.62%. Also, in assay [2], the luciferase signal was 48 AU.

In the case of `N[C@@H](CCC(=O)N[C@@H](CSC(CC(=O)O)C(=O)O)C(=O)NCC(=O)O)C(=O)O` (some centres undefined), the inhibition in assay [1] was 6.35%. Besides, the luciferase signal in assay [2] is 68 AU.

Turning to `CC(C)CCC[C@@H](C)[C@H]1CC[C@H]2C3=CC[C@H]4C[C@@H](O)CC[C@]4(C)[C@H]3CC[C@]12C`, the inhibition in assay [1] is 4.86%. In addition, the luciferase signal in assay [2] was 56 AU.

Consider `C[C@H]1C(=O)CC[C@@H]2[C@]1(C)CC[C@H]1[C@@]2(C)CC[C@@]2(C)[C@@H]3CC(C)(C)CC[C@]3(C)CC[C@]12C`, for which the inhibition in assay [1] was 7.58%. Also, in assay [2], the luciferase signal was 88 AU.

Take `CC(C)=CCc1c(O)cc2occ(-c3ccc4c(c3)OCO4)c(=O)c2c1O`: the inhibition in assay [1] is -0.247%. Besides, the luciferase signal in assay [2] is 104 AU.

On to `COC(=O)C[C@H]1C(C)(C)C2(O)OC34CC2C(=O)[C@]1(C)C3CC[C@]1(C)C4=CC(=O)O[C@H]1c1ccoc1` (some centres undefined), for which the inhibition in assay [1] is 4.12%. The luciferase signal in assay [2] was 20 AU.

With `CC1/C(=N/O)C[C@@H]2C[C@H]1C2(C)C` (some centres undefined), the inhibition in assay [1] is -7.59%. In assay [2], the luciferase signal was 52 AU.

On to `COc1ccc(CC(=O)c2ccc(O)cc2O)cc1`, for which, in assay [1], the inhibition is 17.5%. Besides, the luciferase signal in assay [2] was 76 AU.

As for `CC(=O)O[C@H]1CC[C@@]2(C)C(=CC=C3[C@@H]4CC[C@H]([C@H](C)/C=C/[C@H](C)C(C)C)[C@@]4(C)CC[C@@H]32)C1`, the inhibition in assay [1] was 14.6%. Moreover, the luciferase signal in assay [2] is 72 AU.

For the molecule `COc1cc(C)c(C(=O)Oc2cc(C)c(C(=O)O)c(O)c2C)c(O)c1C=O`, in assay [1], the inhibition was 2.14%. Also, the luciferase signal in assay [2] is 120 AU.

For `COc1ccc(-c2cc(=O)c3cc(OC)ccc3o2)cc1`, the inhibition in assay [1] was -2.36%. Besides, the luciferase signal in assay [2] was 40 AU.

Take `CC(=O)OC1C[C@@]2(C)[C@H](c3ccoc3)OC(=O)[C@H]3O[C@]32[C@@]2(C)C1[C@]1(C)C(C[C@H]2OC(C)=O)C(C)(C)[C@H](OC(C)=O)C[C@@H]1OC(C)=O` (some centres undefined): the inhibition in assay [1] is -3.59%. Also, the luciferase signal in assay [2] is 24 AU.

For the molecule `NC(=O)NCCC[C@H](N)C(=O)O`, the inhibition in assay [1] is 15.5%. In addition, in assay [2], the luciferase signal is 72 AU.

Take `COC(=O)C[C@H]1C(C)(C)[C@@H](O)[C@@H]2CC3=C4C=C(OC)O[C@@H](c5ccoc5)[C@]4(C)CCC3[C@@]1(C)C2=O` (some centres undefined): the inhibition in assay [1] was 1.56%. The luciferase signal in assay [2] was 28 AU.

As for `CC1=C[C@@H]2[C@@H](CC1)[C@](C)(O)CC[C@H]2C(C)C`, the inhibition in assay [1] is 9.65%. Further, the luciferase signal in assay [2] was 48 AU.

Regarding `O=C(O)/C=C(/CC(=O)O)C(=O)O`, in assay [1], the inhibition was 8.82%. Moreover, the luciferase signal in assay [2] was 60 AU.

Regarding `O=C1CC[C@]23/C=C\C(=O)NCCCCNCCCNC(=O)/C=C\c4ccc(c2c4)O[C@@H]3C1`, the inhibition in assay [1] is -0.518%. In assay [2], the luciferase signal was 36 AU.

On to `O=C(/C=C(\O)c1ccccc1)c1ccccc1O`, for which the inhibition in assay [1] was -0.592%. Further, the luciferase signal in assay [2] was 16 AU.

Regarding `CC(=O)O[C@H]1C[C@@H](OC(C)=O)C(C)(C)[C@@H]2C[C@@H](OC(C)=O)[C@]3(C)[C@H](CC[C@@]4(C)[C@H](c5ccoc5)OC(=O)[C@H]5O[C@@]534)[C@@]12C`, the inhibition in assay [1] was -4.75%. Moreover, the luciferase signal in assay [2] is 12 AU.

For the molecule `CO[C@H]1C=C[C@@]23c4cc5c(cc4CN(C[C@@H]2O)[C@H]3C1)OCO5`, the inhibition in assay [1] was 13.8%. Also, in assay [2], the luciferase signal is 44 AU.

`COC1[C@H](O)[C@@H](O)C(O)[C@H](O)[C@H]1O` (some centres undefined): the inhibition in assay [1] is -7.09%. For the same molecule, the luciferase signal in assay [2] is 136 AU.

For `C[C@@H]1O[C@@H](Oc2c(-c3ccc(O)c(O)c3)oc3cc(O)cc(O)c3c2=O)[C@H](O)[C@H](O)[C@H]1O`, the inhibition in assay [1] is -14.2%. For the same molecule, the luciferase signal in assay [2] is 52 AU.

For the molecule `COc1ccc(-c2cc(=O)c3c(O)c(OC)c(O[C@@H]4O[C@H](CO[C@@H]5O[C@@H](C)[C@H](O)[C@@H](O)[C@H]5O)[C@@H](O)[C@H](O)[C@H]4O)cc3o2)cc1`, the inhibition in assay [1] was -2.78%. The luciferase signal in assay [2] was 76 AU.

With `CC1(O)CC2C(CC1O)C2(C)C` (centres undefined), the inhibition in assay [1] is 13.8%. In addition, in assay [2], the luciferase signal was 60 AU.

On to `COC(=O)C[C@H]1C2(C)CC34OC5(C)O[C@@]6([C@H](OC(C)=O)C(OC(C)=O)[C@]7(C)C(/C(=C(/O)C(C)C)C(=O)O[C@H]7c7ccoc7)[C@@]6(O5)[C@H](OC(C)=O)[C@@]3(O)C2OC(=O)C(C)C)[C@]14C` (some centres undefined), for which, in assay [1], the inhibition was -3.02%. For the same molecule, the luciferase signal in assay [2] is 24 AU.

In the case of `CC(C)C1=CC2=CC[C@@H]3[C@](C)(CCC[C@@]3(C)C(=O)O)[C@H]2CC1`, the inhibition in assay [1] was -6.38%. Also, the luciferase signal in assay [2] was 44 AU.

`CC(C)=CCC/C(C)=C\CO`: the inhibition in assay [1] was 6.7%. The luciferase signal in assay [2] is 60 AU.

`Cn1c(=O)[nH]c2nc[nH]c2c1=O`: the inhibition in assay [1] was -4.63%. In addition, the luciferase signal in assay [2] is 56 AU.

Regarding `CC[C@H](CC[C@@H](C)[C@H]1CC[C@H]2[C@@H]3CC=C4C[C@@H](OC(C)=O)CC[C@]4(C)[C@H]3CC[C@]12C)C(C)C`, the inhibition in assay [1] is 9.08%. The luciferase signal in assay [2] is 36 AU.

On to `C/C=C(/C)C(=O)O[C@@H]1c2c(ccc3ccc(=O)oc23)OC(C)(C)[C@@H]1OC(C)=O`, for which the inhibition in assay [1] was 4.61%. In assay [2], the luciferase signal is 56 AU.

As to `COc1cc(C)c(C(=O)O)c(O)c1`, the inhibition in assay [1] was -0.391%. For the same molecule, in assay [2], the luciferase signal was 80 AU.

For `COC(=O)CCCOc1ccc(Cl)cc1Cl`, the inhibition in assay [1] is -8.02%. The luciferase signal in assay [2] was 60 AU.
